Laboratory results as given in paper PMC7862700, “An all-to-all approach to the identification of sequence-specific readers for epigenetic DNA modifications on cytosine”.

Key:
Assay in all cases: DAPPL (digital affinity profiling via proximity ligation, sequencing); 10 mM Tris-HCl pH 7.5, 50 mM NaCl, 1 mM DTT, 4% glycerol, room temperature, 30 min; GST-TFs on glutathione beads, 16-mer random dsDNA library, 0.1% formaldehyde crosslink after washing; high values mean tight binding
FLI1 = molecular target: T1, FLI1 (Homo sapiens, UniProt Q01543 1-452); conditions: protein: recombinant; tags: N-terminal GST; dsDNA, one strand shown
T1 sequence: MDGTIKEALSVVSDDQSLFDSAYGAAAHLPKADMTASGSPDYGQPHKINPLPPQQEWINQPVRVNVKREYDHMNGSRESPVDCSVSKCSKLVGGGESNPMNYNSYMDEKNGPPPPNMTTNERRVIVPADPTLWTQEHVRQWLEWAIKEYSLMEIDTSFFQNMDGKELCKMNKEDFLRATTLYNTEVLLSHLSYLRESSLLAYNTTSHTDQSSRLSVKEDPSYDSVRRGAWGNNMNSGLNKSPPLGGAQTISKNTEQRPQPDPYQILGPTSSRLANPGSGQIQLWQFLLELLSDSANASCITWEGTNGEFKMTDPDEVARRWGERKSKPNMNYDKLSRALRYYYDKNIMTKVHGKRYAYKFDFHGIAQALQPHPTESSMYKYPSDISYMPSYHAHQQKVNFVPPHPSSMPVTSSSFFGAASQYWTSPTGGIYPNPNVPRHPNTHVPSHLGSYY
Summary of the method: (§1)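 Human transcription factors fused to GST were expressed in yeast, captured on glutathione beads, given DNA barcodes and pooled with a GST-only negative control. Pools were incubated with 200 nmole of a 16-mer random double-stranded DNA library in Tris/NaCl/DTT/glycerol buffer at room temperature for 30 min. They were then washed, crosslinked with 0.1% formaldehyde, proximity-ligated (BsaI/T4 ligase, 1 h, 37 °C), PCR-amplified and sequenced on an Illumina NextSeq500. Binding signal is each 6-mer's read frequency for a factor divided by its frequency for the GST control.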

ELK1 = molecular target: T2, ELK1 (Homo sapiens, UniProt P19419 1-428); conditions: protein: recombinant; tags: N-terminal GST; dsDNA, one strand shown
T2 sequence: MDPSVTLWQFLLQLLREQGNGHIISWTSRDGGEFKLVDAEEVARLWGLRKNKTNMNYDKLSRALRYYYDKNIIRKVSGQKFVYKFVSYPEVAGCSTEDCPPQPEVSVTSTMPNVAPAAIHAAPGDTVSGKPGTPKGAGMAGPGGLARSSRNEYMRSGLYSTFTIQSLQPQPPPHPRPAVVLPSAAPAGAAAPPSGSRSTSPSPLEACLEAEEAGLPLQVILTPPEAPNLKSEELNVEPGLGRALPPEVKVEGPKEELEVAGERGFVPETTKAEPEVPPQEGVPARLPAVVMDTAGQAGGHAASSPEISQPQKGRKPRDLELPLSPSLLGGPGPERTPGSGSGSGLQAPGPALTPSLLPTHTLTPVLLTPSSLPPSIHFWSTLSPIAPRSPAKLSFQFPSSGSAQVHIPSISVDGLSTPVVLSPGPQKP
Summary of the method: as §1

GABPA = molecular target: T3, GABPA (Homo sapiens, UniProt Q06546 1-454); conditions: protein: recombinant; tags: N-terminal GST; dsDNA, one strand shown
T3 sequence: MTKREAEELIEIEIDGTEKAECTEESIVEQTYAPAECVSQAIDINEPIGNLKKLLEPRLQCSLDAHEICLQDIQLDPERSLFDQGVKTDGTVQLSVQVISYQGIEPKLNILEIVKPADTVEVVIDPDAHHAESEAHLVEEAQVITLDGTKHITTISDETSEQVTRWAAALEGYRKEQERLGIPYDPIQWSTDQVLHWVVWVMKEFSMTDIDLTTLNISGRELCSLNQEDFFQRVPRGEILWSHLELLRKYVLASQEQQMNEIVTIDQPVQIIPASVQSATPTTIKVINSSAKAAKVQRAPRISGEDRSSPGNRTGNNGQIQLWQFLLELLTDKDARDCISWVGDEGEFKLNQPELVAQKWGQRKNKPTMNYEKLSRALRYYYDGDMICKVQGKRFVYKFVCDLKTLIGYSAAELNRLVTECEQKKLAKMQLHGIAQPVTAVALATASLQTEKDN
Summary of the method: as §1

ERG = molecular target: T4, ERG (Homo sapiens, UniProt P11308 1-479); conditions: protein: recombinant; tags: N-terminal GST; dsDNA, one strand shown
T4 sequence: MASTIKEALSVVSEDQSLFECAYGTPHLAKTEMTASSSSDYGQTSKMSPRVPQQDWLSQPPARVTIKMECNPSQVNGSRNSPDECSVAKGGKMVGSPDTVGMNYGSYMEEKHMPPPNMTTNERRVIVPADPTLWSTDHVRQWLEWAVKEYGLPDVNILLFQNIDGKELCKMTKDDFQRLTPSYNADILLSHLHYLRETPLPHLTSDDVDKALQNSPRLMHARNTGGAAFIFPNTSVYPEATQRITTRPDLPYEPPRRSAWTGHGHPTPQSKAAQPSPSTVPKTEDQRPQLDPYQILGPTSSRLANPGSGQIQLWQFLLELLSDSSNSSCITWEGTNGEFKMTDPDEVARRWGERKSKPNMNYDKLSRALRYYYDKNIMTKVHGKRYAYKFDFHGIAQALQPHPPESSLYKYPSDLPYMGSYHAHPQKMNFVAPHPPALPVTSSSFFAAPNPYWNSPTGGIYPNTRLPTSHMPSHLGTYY
Summary of the method: as §1

ELF1 = ELF1 (Homo sapiens, UniProt P32519 1-619); conditions: protein: recombinant; tags: N-terminal GST; dsDNA, one strand shown
Chain of ELF1 (P32519 whole entry): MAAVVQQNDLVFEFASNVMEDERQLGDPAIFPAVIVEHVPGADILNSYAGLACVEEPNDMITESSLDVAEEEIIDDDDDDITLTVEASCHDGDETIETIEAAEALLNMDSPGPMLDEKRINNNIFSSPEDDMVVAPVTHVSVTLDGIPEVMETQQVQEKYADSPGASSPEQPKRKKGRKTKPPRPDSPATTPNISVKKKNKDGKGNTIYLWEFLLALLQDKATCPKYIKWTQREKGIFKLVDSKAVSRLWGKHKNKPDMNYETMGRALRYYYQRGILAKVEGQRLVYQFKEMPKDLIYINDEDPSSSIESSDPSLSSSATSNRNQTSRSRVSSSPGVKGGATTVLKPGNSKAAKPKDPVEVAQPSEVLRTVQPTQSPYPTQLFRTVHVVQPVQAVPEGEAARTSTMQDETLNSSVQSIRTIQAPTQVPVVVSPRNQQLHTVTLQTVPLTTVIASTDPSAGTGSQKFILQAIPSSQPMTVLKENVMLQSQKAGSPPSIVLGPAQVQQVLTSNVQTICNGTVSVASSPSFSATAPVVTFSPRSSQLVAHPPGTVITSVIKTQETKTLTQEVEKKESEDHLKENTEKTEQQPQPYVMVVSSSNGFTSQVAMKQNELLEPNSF
Summary of the method: as §1

EHF = molecular target: T5, EHF (Homo sapiens, UniProt Q9NZC4 1-300); conditions: protein: recombinant; tags: N-terminal GST; dsDNA, one strand shown
T5 sequence: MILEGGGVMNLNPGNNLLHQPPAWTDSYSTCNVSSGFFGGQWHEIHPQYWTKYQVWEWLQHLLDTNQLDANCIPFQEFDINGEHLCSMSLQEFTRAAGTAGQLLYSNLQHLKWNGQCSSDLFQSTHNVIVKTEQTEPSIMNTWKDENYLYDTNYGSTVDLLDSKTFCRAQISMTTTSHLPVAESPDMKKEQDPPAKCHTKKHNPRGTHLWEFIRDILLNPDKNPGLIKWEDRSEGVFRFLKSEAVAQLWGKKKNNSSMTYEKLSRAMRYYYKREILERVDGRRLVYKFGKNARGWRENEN
Summary of the method: as §1

SPI1 = SPI1 (Homo sapiens, UniProt P17947 1-270); conditions: protein: recombinant; tags: N-terminal GST; dsDNA, one strand shown
Summary of the method: as §1

SPIB = SPIB (Homo sapiens, UniProt Q01892 1-262); conditions: protein: recombinant; tags: N-terminal GST; dsDNA, one strand shown
Chain of SPIB (Q01892 whole entry): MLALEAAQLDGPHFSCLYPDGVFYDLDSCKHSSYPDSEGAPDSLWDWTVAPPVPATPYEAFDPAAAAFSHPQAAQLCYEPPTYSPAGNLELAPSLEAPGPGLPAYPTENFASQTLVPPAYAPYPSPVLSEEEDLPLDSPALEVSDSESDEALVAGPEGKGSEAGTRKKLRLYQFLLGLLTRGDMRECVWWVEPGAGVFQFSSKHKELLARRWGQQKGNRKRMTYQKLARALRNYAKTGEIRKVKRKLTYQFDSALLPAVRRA
Summary of the method: as §1

ELK3 = molecular target: T6, ELK3 (Homo sapiens, UniProt P41970 1-407); conditions: protein: recombinant; tags: N-terminal GST; dsDNA, one strand shown
T6 sequence: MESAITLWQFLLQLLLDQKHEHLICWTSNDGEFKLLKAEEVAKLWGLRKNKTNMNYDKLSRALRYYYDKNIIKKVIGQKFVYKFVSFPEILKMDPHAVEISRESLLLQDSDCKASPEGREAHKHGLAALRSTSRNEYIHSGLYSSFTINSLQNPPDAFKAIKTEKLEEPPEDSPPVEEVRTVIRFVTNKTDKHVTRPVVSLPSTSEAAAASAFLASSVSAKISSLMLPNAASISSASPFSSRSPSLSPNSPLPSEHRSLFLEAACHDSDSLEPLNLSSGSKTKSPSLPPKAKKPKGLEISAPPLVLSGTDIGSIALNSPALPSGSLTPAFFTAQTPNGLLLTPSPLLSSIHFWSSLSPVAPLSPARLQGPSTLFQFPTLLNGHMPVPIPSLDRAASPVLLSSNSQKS
Summary of the method: as §1

FEV = molecular target: T7, FEV (Homo sapiens, UniProt Q99581 1-238); conditions: protein: recombinant; tags: N-terminal GST; dsDNA, one strand shown
T7 sequence: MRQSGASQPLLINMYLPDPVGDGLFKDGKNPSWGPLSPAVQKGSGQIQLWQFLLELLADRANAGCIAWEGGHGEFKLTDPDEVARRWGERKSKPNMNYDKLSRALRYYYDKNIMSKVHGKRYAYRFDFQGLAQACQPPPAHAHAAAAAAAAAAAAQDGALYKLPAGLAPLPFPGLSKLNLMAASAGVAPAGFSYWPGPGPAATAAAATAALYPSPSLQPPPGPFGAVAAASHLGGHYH
Summary of the method: as §1

ETV5 = ETV5 (Homo sapiens, UniProt P41161 1-510); conditions: protein: recombinant; tags: N-terminal GST; dsDNA, one strand shown
Chain of ETV5 (P41161 whole entry): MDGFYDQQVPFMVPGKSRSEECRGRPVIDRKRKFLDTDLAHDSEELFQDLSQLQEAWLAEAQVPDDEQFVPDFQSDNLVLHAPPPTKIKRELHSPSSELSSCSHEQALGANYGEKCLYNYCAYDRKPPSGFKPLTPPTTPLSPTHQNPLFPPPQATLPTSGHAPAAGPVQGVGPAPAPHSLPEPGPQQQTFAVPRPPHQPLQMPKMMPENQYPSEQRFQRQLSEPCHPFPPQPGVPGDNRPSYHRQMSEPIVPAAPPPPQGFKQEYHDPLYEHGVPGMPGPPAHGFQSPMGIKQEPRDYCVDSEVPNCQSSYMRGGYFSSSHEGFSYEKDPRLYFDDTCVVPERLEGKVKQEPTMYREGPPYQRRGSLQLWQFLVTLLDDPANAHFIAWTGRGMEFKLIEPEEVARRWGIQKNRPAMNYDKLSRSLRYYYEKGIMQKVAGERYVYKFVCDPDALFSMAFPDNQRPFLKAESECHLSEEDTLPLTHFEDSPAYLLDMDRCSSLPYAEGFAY
Summary of the method: as §1

HSF1 = HSF1 (Homo sapiens, UniProt Q00613 1-529); conditions: protein: recombinant; tags: N-terminal GST; chain copies: 3; dsDNA, one strand shown
Chain of HSF1 (Q00613 whole entry): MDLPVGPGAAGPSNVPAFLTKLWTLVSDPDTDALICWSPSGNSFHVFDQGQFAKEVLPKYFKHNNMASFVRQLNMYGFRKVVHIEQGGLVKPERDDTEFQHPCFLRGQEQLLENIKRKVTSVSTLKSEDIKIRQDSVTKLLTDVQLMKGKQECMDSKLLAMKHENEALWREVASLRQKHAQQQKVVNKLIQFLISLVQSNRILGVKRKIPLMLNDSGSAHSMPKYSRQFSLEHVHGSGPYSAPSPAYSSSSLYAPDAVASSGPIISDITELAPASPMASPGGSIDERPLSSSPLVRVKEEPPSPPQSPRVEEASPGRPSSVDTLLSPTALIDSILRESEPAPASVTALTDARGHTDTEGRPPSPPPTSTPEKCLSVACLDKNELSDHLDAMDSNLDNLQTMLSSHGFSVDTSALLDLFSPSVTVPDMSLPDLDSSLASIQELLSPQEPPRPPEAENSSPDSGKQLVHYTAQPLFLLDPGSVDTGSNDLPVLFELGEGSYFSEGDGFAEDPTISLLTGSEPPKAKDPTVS
Summary of the method: as §1

SPIC = molecular target: T8, SPIC (Homo sapiens, UniProt Q8N5J4 1-248); conditions: protein: recombinant; tags: N-terminal GST; dsDNA, one strand shown
T8 sequence: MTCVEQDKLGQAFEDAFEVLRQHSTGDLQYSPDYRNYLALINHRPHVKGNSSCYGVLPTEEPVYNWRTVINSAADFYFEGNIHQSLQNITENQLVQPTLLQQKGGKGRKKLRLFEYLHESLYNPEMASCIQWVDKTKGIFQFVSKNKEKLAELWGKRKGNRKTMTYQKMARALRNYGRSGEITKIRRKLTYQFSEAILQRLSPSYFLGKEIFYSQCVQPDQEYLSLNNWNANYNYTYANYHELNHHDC
Summary of the method: as §1

ELF4 = ELF4 (Homo sapiens, UniProt Q99607 1-663); conditions: protein: recombinant; tags: N-terminal GST; dsDNA, one strand shown
Chain of ELF4 (Q99607 whole entry): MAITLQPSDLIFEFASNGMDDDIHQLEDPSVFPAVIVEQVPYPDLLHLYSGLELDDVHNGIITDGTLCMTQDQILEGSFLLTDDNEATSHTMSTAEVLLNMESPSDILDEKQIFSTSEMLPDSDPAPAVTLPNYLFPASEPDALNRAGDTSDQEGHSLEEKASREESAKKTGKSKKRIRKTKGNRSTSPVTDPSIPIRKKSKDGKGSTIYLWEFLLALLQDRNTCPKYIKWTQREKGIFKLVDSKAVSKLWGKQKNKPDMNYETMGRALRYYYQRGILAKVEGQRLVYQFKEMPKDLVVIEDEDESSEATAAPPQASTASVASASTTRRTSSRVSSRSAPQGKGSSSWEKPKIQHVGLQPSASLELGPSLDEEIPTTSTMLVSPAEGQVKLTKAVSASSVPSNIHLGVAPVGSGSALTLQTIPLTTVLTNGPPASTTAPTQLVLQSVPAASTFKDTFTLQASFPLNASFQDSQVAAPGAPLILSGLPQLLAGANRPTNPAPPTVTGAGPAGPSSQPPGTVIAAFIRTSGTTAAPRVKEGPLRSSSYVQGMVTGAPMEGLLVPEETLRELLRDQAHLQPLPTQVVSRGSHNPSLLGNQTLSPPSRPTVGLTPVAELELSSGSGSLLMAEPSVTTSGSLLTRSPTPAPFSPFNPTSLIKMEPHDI
Summary of the method: as §1

ELK4 = molecular target: T9, ELK4 (Homo sapiens, UniProt P28324-2 1-405); conditions: protein: recombinant; tags: N-terminal GST; dsDNA, one strand shown
T9 sequence: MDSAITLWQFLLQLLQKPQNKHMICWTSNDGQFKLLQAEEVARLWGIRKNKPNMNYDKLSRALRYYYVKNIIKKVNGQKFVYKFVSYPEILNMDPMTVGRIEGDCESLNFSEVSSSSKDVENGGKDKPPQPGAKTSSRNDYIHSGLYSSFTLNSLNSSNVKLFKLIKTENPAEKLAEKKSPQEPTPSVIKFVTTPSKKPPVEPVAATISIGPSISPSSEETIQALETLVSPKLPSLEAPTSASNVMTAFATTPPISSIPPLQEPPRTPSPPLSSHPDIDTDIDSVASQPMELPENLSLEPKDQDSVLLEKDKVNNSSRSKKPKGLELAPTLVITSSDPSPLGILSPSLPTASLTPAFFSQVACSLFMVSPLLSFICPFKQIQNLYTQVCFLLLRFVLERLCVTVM
Summary of the method: as §1

ETV2 = molecular target: T10, ETV2 (Homo sapiens, UniProt O00321 1-342); conditions: protein: recombinant; tags: N-terminal GST; dsDNA, one strand shown
T10 sequence: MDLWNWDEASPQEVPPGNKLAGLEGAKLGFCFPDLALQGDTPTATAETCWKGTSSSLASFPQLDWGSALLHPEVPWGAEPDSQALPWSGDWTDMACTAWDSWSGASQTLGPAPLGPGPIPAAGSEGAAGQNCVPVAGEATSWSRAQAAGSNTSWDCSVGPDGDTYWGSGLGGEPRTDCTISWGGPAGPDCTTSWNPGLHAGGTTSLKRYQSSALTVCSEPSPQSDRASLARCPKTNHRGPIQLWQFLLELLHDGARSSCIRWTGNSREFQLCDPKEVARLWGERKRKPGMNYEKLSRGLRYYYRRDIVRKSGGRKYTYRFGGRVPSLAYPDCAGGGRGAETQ
Summary of the method: as §1

ELF3 = molecular target: T11, ELF3 (Homo sapiens, UniProt P78545 1-371); conditions: protein: recombinant; tags: N-terminal GST; dsDNA, one strand shown
T11 sequence: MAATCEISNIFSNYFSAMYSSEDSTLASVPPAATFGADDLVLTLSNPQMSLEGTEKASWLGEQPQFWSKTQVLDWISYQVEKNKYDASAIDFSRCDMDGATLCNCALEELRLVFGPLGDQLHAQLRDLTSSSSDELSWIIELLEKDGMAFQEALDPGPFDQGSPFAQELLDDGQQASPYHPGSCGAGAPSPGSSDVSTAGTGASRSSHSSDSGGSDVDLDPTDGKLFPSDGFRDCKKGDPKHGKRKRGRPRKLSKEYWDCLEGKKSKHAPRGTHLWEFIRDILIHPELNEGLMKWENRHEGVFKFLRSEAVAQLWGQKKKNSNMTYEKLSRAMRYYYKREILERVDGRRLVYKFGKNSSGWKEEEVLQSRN
Summary of the method: as §1

CRX = CRX (Homo sapiens, UniProt O43186 1-299); conditions: protein: recombinant; tags: N-terminal GST; dsDNA, one strand shown
Chain of CRX (O43186 whole entry): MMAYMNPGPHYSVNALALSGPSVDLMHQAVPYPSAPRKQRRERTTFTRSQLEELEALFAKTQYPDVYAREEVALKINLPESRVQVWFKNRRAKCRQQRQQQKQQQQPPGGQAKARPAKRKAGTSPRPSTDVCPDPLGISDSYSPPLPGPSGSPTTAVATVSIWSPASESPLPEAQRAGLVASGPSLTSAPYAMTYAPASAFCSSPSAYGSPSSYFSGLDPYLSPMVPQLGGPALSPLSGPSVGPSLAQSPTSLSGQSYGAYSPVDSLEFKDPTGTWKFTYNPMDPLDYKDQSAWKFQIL
Summary of the method: as §1

ETV1 = ETV1 (Homo sapiens, UniProt P50549 1-477); conditions: protein: recombinant; tags: N-terminal GST; dsDNA, one strand shown
Chain of ETV1 (P50549 whole entry): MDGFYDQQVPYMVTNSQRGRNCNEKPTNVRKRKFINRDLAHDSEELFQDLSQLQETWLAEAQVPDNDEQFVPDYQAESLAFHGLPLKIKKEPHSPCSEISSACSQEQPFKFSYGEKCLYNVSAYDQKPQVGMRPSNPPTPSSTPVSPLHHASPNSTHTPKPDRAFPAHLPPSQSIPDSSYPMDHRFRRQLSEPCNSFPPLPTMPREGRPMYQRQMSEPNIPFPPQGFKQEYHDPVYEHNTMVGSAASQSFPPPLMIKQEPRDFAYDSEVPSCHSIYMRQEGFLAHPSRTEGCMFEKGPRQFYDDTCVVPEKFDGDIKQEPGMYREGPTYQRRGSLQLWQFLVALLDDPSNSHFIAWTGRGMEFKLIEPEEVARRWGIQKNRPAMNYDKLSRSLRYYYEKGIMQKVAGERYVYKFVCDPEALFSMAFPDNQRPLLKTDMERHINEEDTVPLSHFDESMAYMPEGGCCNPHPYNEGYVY
Summary of the method: as §1

With CTCTGA the binding signal (FLI1) was 1.18 fold enrichment (6-mer frequency, TF over GST control), the binding signal (ELK1) was 1.32 fold enrichment (6-mer frequency, TF over GST control) and the binding signal (GABPA) was 1.22 fold enrichment (6-mer frequency, TF over GST control). The binding signal (ERG) was 1.21 fold enrichment (6-mer frequency, TF over GST control), the binding signal (ELF1) was 1.25 fold enrichment (6-mer frequency, TF over GST control) and the binding signal (EHF) was 1.3 fold enrichment (6-mer frequency, TF over GST control). For the same sequence, the binding signal (SPI1) was 1.17 fold enrichment (6-mer frequency, TF over GST control), the binding signal (SPIB) was 1.31 fold enrichment (6-mer frequency, TF over GST control) and the binding signal (ELK3) was 1.12 fold enrichment (6-mer frequency, TF over GST control). The binding signal (FEV) was 1.23 fold enrichment (6-mer frequency, TF over GST control), the binding signal (ETV5) was 1.15 fold enrichment (6-mer frequency, TF over GST control) and the binding signal (HSF1) was 1.06 fold enrichment (6-mer frequency, TF over GST control). For the same sequence, the binding signal (SPIC) was 1.24 fold enrichment (6-mer frequency, TF over GST control), the binding signal (ELF4) was 1.23 fold enrichment (6-mer frequency, TF over GST control) and the binding signal (ELK4) was 1.15 fold enrichment (6-mer frequency, TF over GST control). The binding signal (ETV2) was 1.12 fold enrichment (6-mer frequency, TF over GST control), the binding signal (ELF3) was 1.09 fold enrichment (6-mer frequency, TF over GST control) and the binding signal (CRX) was 1.08 fold enrichment (6-mer frequency, TF over GST control). The binding signal (ETV1) was 1.3 fold enrichment (6-mer frequency, TF over GST control).
